Screening results as filed in PubChem BioAssay.
In the library only some 9.2% were active in any assay of this set; here they are far more common.
SMN2 splice enh = enhancers of SMN2 splice variant expression | 210,000 compounds, 2.8% hits | HEK293 SMN2-luciferase splicing reporter, luminescence, 30-36 h | AID 1458 | Potency, µM (highest dose often 46.1 µM), inactives show at the highest dose activity change, positive = activation, usual class: activators; note: % of control where 0% means no effect; nearly all actives have a fitted effect of over 55% in size
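qHTS luciferase splicing reporter: luminescence rises when SMN2 exon 7 is included in transfected HEK293 cells. Compound exposure lasted 30-36 h at 37C, with 4.5 mM final sodium butyrate as control, followed by a ONE-Glo read.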
ELG1 genotox = induces genotoxicity in HEK293T cells with luciferase-tagged ELG1 | HEK293T ELG1-luciferase reporter, luminescence, 16 h | Potency, µM (highest dose often 46 µM), without a hit: top-dose activity change, positive = activation, most hits filed as activators | 330,000 compounds, 1.3% hits | AID 504466; note: % of control where 0% means no effect; nearly all actives have a fitted effect of over 60% in size
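Genotoxicity was scored as increased ELG1-luciferase reporter signal, measured by ONE-Glo luminescence (30 min, room temperature). Compound or vehicle exposure of the HEK293T reporter cells lasted 16 hr at 37°C.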
NPC1 prom act = activators of NPC1 promoter; Potency, µM (series often up to 9.22 µM), for inactives: top-dose activation, hits mostly activators; 320,000 compounds, 2.4% hits; Huh7 NPC1 promoter luciferase reporter, 24 h; AID 485313; note: % of control where 0% means no effect; nearly all actives have a fitted effect of over 60% in size
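Stably transfected Huh7 (NPC1 promoter→luciferase), 1500 cells/well in Opti-MEM + 10% FBS, 2 h settle, then compound 24 h at 37 °C. Luminescence after 10 min with Amplite reagent.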
FLuc modulator = inhibits or activates purified firefly luciferase, miR-21 counter-screen; purified FLuc, Km substrates, luminescence inhibition; AID 588342; P08659; Potency, µM (highest dose often 57.5 µM), inactives show at the highest dose activity change, negative = inhibition, actives largely listed as inhibitors; 360,000 compounds, 6.9% hits;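 note: plate controls were vehicle for no effect and reference inhibitor for full effect; nearly all actives have a fitted effect of over 55% in size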
Target sequence (P08659 whole entry, looked up): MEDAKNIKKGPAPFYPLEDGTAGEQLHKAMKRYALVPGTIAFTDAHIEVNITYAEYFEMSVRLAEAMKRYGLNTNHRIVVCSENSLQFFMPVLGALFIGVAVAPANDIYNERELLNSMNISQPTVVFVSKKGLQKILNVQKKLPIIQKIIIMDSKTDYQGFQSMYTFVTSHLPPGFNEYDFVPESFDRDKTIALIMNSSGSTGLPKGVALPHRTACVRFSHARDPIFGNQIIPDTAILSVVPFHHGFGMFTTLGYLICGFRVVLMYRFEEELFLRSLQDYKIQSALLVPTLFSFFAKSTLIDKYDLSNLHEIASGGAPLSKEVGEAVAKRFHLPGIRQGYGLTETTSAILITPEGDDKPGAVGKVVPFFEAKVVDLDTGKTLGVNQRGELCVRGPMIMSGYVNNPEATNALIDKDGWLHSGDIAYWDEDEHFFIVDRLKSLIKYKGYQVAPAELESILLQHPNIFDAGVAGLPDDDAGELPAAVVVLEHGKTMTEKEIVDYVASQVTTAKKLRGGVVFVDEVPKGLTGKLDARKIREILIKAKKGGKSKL
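Purified P. pyralis luciferase, 10 nM final, with Km-level 10 uM D-luciferin and 10 uM ATP in 50 mM Tris acetate pH 7.5, 10 mM Mg acetate, 0.01% Tween-20, 0.05% BSA; 6-point qHTS titration about 60 µM downward; luminescence read.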
Rab9 prom act = activates the Rab9 promoter; AID 485297; Huh7 Rab9 promoter-luciferase reporter, luminescence, 24 h; 320,000 compounds, 2.8% hits; Potency, µM (top dose mostly 9.22 µM), for inactives: at the top dose activation, negative = inhibition, actives largely listed as activators; note: % of control where 0% means no effect; nearly all actives have a fitted effect of over 60% in size
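Quantitative HTS format; Huh7 Rab9-luciferase reporter cells (1500/well) receive compound 2 h post-plating, incubate 24 h at 37 °C, then get luciferase reagent for 10 min before luminescence reading.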
ELG1 repair inh = inhibitors of ELG1-dependent DNA repair in HEK293T cells; AID 504467; Potency, µM (titrated, usually from 46.1 µM), for inactives: at the top dose activity change, negative = inhibition, usual class: inhibitors; HEK293T ELG1-luciferase reporter, luminescence, 16 h; DNA damage induced by 5-fluorouridine; 330,000 compounds, 2.3% hits; note: % is set by controls: 0 for no effect and ±100 for the full control effect; nearly all actives have a fitted effect of over 55% in size
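Quantitative HTS, concentration-response format. 2,000 cells/well co-treated with 5-fluorouridine and compound, 16 hr in 5% CO2 at 37 °C; ONE-Glo luminescence read after 30 min.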
Numbers without * were called inactive; ? = inconclusive; / = not tested or not shown; [ ] = another dose, or the depositor's remark. Calls come from the whole dose curve; as a rule, active = well fitted curve in the direction sought with a large enough effect; inconclusive = small, poorly fitted or top-dose-only effect, or another doubt; inactive = no such curve, though single readings can be large; an effect the other way counts as inactive or inconclusive. Potency is the fitted concentration of half-maximal effect.

SMILES	SMN2 splice enh	ELG1 genotox	NPC1 prom act	FLuc modulator	Rab9 prom act	ELG1 repair inh
Cc1ccc(C(=O)Nc2nc(=O)n(C(=O)C3CC3)s2)cc1	19%	0%	1%	19µM*	-6%	-2%
CC(C)c1nc2ccc(NC(=O)C34CC5CC(CC(C5)C3)C4)cc2[nH]1	-5%	22%	8%	15µM*	5%	?
CCN(CC)S(=O)(=O)c1cccc(C(=O)Nc2ccc3c(c2)OCO3)c1	?	6%	?	15µM*	?	?
Cc1ccc(-c2cc(C(=O)NC3CCCCC3)no2)cc1	/	17%	2.5µM*	?	3.5µM*	?
CCOc1ccc(CC(=O)NCCc2csc(-c3ccc(Cl)cc3)n2)cc1	/	/	/	-8%	/	/
Cc1cnc(NC(=O)COc2ccccc2Cl)s1	0.79µM*	?	0.1µM*	0.27µM*	0.25µM*	?
Cc1[nH]nc(Nc2ccc(C(C)C)cc2)c1[N+](=O)[O-]	/	?	3.5µM*	9.5µM*	3.5µM*	?
Cc1cccc(NC(=S)NNC(=O)c2ccc(O)cc2O)c1C	-48%	-12%	-1%	?	16%	10µM*
CCS(=O)(=O)N1N=C(c2cccs2)CC1c1cc2cc(C)ccc2nc1Cl (stereo not given)	/	15%	-2%	17µM*	-4%	11%
Cc1cc(NS(=O)(=O)c2ccc(NC(=O)c3ccc([N+](=O)[O-])s3)cc2)nc(C)n1	/	-4%	/	/	/	?
CCOC(=O)N1CCN(C(=O)C2CCCN(c3nc4ccc(OCC)cc4s3)C2)CC1 (stereo not given)	21%	-1%	11%	12µM*	5%	-14%
CC(=O)c1cccc(NC(=O)c2noc3c2CCc2ccccc2-3)c1	3.5µM*	?	4µM*	2.4µM*	2.5µM*	?
Cc1ccc(C(=O)COC(=O)c2cc(=O)[nH]c3ccccc23)cc1	?	?	6%	?	3%	25%
N/C(=N\OC(=O)c1ccc(Br)cc1)c1cccc([N+](=O)[O-])c1	/	?	?	0.85µM*	28%	?
CCOc1ccc(CNC(=O)C2CCN(c3nnc(-n4c(C)ccc4C)s3)CC2)cc1	-10%	/	/	-11%	/	/
Cn1cccc1C(=O)N1CCC[C@@]2(CCN(Cc3cc(C(F)(F)F)cc(C(F)(F)F)c3)C2)C1	-16%	/	/	/	/	/
CCCCC(=O)Nc1nc(C)c(-c2csc(Nc3ccccc3OC)n2)s1	-11%	-4%	-4%	?	-6%	16µM*
CCOc1ccc(/C=C/c2nc(C#N)c(N3CCCCCC3)o2)cc1	1%	/	/	-10%	/	/
Fc1ccc(Nc2ccnc(Nc3ccc(F)cc3)n2)cc1	/	?	?	8.5µM*	?	?
COc1ccc(/C=C/C(=O)c2c(C)nc3ccccn23)cc1	5%	11%	?	7.6µM*	3.5µM*	?
Cc1csc(NC(=O)c2cc(-c3ccncc3)nc3ccccc23)n1	-4%	-7%	1%	?	-5%	?
CSc1ccc(/C=C/C(=O)N2CCN(c3ccccn3)CC2)cc1	/	3%	4%	13µM*	0%	1%
CC(C)CCN1CCC(n2nccc2NC(=O)c2ccc3c(c2)OCO3)CC1	/	2%	3%	1%	5%	?
COc1ccc(C2CC(=O)Nc3c2c(=O)n(C)c2nc4ccccc4n32)cc1 (stereo not given)	12%	/	/	-19%	/	/
COC(=O)c1[nH]c2ccc(Br)cc2c1NC(=O)CN1CCN(C2CCCCC2)CC1	14%	?	-3%	-1%	-5%	?
SMILES	SMN2 splice enh	ELG1 genotox	NPC1 prom act	FLuc modulator	Rab9 prom act	ELG1 repair inh
CCSC1(SCC)N=C(N)C2(C#N)C(c3ccc(OC)c(OC)c3OC)C12C#N (stereo not given)	-94%	11%	1%	-7%	-4%	15µM*
COc1ccc2oc3ccccc3c(=O)c2c1	/	-7%	-3%	3%	0%	-11%
Oc1cccc(Nc2nc(O)c(/C=C3\C=Nc4ccccc43)s2)c1	/	?	3%	21µM*	7%	?
Cc1nc2cc(NC(=O)c3ccc([N+](=O)[O-])s3)ccc2s1	/	?	19%	3.8µM*	?	?
Cc1ccc(-c2cc(C(=O)NCCc3ccc(S(N)(=O)=O)cc3)c3ccccc3n2)cc1	-2%	-9%	4%	6µM*	14%	?
O=C(NC1CC1)c1ccc(Cn2c(SCc3ccc(F)cc3)nc3cccnc32)cc1	/	/	/	1.7µM*	/	/
COc1cccc(Nc2ccccc2C(=O)O)c1	?	13%	1%	27µM*	13%	?
CN(C)c1nc(N)nc(-c2nc3ccccc3s2)n1	8.9µM*	3.3µM*	8%	?	?	?
O=c1c(Cl)c(N2CCCCC2)cnn1-c1nc2ccccc2[nH]1	-63%	?	?	0.38µM*	0.11µM*	?
COc1ccccc1N1CCN(S(=O)(=O)CCNC(=O)Cc2ccc(F)cc2)CC1	/	-12%	-3%	1%	3%	?
Fc1ccc(F)c(C2=NNC(=NCC3CCCO3)SC2)c1 (stereo not given)	?	14%	?	?	2.2µM*	3%
CCn1c(C)csc1=NC(=O)c1ccccc1O	-9%	?	2.8µM*	13µM*	2.8µM*	?
C/C(=N\Nc1nc2ccccc2[nH]1)c1ccc([N+](=O)[O-])cc1	/	3%	0%	-16%	-5%	10%
O=C(O)c1cccc(Nc2ccnc(Nc3cccc(C(=O)O)c3)n2)c1	/	?	?	6µM*	?	23%
COc1ccccc1CCNS(=O)(=O)CCNC(=O)c1ccccc1	/	1%	-5%	4%	-1%	-9%
COc1cc(C(=O)Oc2ccc(/C=N/NC(=O)c3ccncc3)cc2)cc(OC)c1OC	/	-3%	-15%	5%	-1%	6%
NC(=O)c1cc([N+](=O)[O-])ccc1NCc1cccc(N)c1	/	7%	-1%	-2%	6%	?
CC1CCN(c2nc3c(S(=O)(=O)c4ccc(Cl)cc4)nnn3c3ccsc23)CC1	/	/	/	5%	/	/
Cc1cc(C)c(S(=O)(=O)NCCc2sc3nc(-c4ccc(F)cc4)nn3c2C)c(C)c1	/	/	/	0%	/	/
CCC(=O)NCCc1nc2cc(NC(=O)c3cccc([N+](=O)[O-])c3)ccc2n1C	/	?	?	?	3.5µM*	?
CCCC(=O)Nc1ccc(C(=O)COC(=O)C2CC2)cc1	/	15%	/	/	/	?
CC(C)CN(C(=O)c1ccco1)C1CCS(=O)(=O)C1 (stereo not given)	/	3%	-4%	5%	-1%	?
CC(=O)NS(=O)(=O)c1ccc(NC(=O)/C=C/c2cn(-c3ccccc3)nc2-c2ccccc2)cc1	8%	0%	-3%	9.5µM*	-4%	11%
